This is an account of results in PubChem BioAssay.

The structures appear in SMILES notation. Active and inactive are the calls of the source.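 The calls were made as follows: active = at least 20% inhibition of 6-phosphogluconate dehydrogenase activity; inactive = the rest.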 Where a SMILES comes first, the peptide text is derived from it. [ ]: non-standard residue; d: D form. The star is where a group is joined. NHCH2CH2OH = OCCN*; For = O=C*

The target of this experiment is 6-phosphogluconate dehydrogenase, decarboxylating (Homo sapiens) (UniProt P52209). As to the kind of experiment: inhibition of human phosphogluconate dehydrogenase – biochemical, recombinant enzyme, NADPH absorbance, primary screen (AID 1159550). To be noted: recombinant 6PGD, NADPH absorbance 341 nm; at 10 µM; hits give high values.
Sequence of 6-phosphogluconate dehydrogenase, decarboxylating (Homo sapiens) (P52209 whole entry, looked up): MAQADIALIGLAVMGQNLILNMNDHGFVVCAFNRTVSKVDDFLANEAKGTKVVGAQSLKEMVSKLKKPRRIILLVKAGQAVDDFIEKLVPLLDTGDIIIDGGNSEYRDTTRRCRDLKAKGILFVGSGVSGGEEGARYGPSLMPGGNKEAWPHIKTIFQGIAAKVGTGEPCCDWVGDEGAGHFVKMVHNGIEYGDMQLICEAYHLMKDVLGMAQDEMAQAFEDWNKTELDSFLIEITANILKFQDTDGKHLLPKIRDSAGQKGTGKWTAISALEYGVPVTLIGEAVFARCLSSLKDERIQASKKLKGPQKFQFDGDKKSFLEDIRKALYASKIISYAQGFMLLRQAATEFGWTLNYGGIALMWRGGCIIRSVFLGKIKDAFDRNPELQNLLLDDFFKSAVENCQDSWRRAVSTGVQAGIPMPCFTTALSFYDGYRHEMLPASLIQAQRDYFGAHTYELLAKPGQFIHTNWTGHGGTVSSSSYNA
Usually inhibition stands for the drop in the measured response relative to a control, in per cent. Consider `CC(C)C1COc2cc3oc(=O)ccc3cc2O1` (centres undefined), for which the inhibition is 3.83% (inactive). The same measure for `COc1ccc2c(c1)O[C@@H]1c3ccc(OC)cc3OC[C@H]21`: 0.294% (inactive). Next, `C/C=C(\C)C(=O)O[C@@H]1[C@@H]2C=C3[C@@H]4CC(=O)O[C@@H](C5=CC(O)OC5=O)[C@]4(C)CC[C@@H]3[C@@](C)(C2=O)[C@@H]([C@@H](O)C(=O)OC)C1(C)C` (some centres undefined): 0.726% (inactive); `NC(=O)NCC(N)C(=O)O` (centres undefined): -2.17% (inactive); `COc1c(-c2ccccc2)oc2c(OC)cccc2c1=O`: -9.55% (inactive).

For `CC(=O)c1ccc(O)c(CC=C(C)C)c1`, the inhibition was 18.5% (inactive).

On to `C=CC(C)(CCC1C(=C)CC(OC(C)=O)C2C(C)(C)CCCC12C)OC(C)=O` (centres undefined), for which the inhibition is 11.4% (inactive). The same measure for `CC(=O)Oc1cc2c(c(C)c1OC(C)=O)CC1OC13[C@@]2(C)CC[C@@]1(C)C2C[C@](C)(C(=O)O)CC[C@]2(C)CC[C@]31C` (some centres undefined): 2.26% (inactive).

On to `C[C@H]1[C@@H](O)O[C@@H]2OC3(C)CC[C@H]4[C@H](C)CC[C@@H]1[C@@]24OO3`, for which the inhibition is -22.8% (inactive).

With `COc1cc(O)c(C(=O)/C=C/c2ccccc2)c(OC)c1`, the inhibition was -2.81% (inactive).

Turning to `Nc1ccccn1`, the inhibition was -0.139% (inactive).

In the case of `NC1(C(=O)O)CCC1`, the inhibition was 2.05% (inactive). The same measure for `COc1ccc(-c2c(O)c3c(OC)c4c(cc3oc2=O)OC(C)(C)CC4)cc1`: 1.85% (inactive); for `CC(C)CCCC(C)C1CCC2C3C(=O)C=C4C[C@@H](O)CCC4(C)C3CCC12C` (some centres undefined): 12.2% (inactive). The same measure for `CCOC(=O)c1c(C)cc(O)c(C)c1O`: -2.48% (inactive); for `N[C@@H](Cc1ccccc1)C(=O)N[C@@H](Cc1ccc(O)cc1)C(=O)O` (H-Phe-Tyr-OH): -6.19% (inactive).

With `O=C1C[C@@H](c2ccccc2)Oc2cc(O)cc(O)c21`, the inhibition was 17.2% (inactive).

On to `C[C@H](N)CO`, for which the inhibition was -0.518% (inactive).

On to `C#CCCCCCCCCCCCC(=O)CC(O)COC(C)=O` (centres undefined), for which the inhibition was -5.7% (inactive). The same measure for `CC(=O)N[C@H]1[C@H]([C@H](O)[C@H](O)CO)O[C@](O)(C(=O)O)C[C@@H]1O`: -6.71% (inactive). Next, `OC[C@@H](O)C(O)[C@H](O)CO`: -0.48% (inactive); `C[C@H](CCC(=O)O)C1CC[C@H]2[C@@H]3CC[C@H]4C[C@H](O)CC[C@]4(C)[C@H]3C[C@H](O)[C@]12C` (some centres undefined): -1.43% (inactive); `CC(=O)OC1C=C(C)C(COc2ccc3ccc(=O)oc3c2)C2(C)CCC(O)C(C)(C)C12` (centres undefined): 9.19% (inactive). As for `CC[C@H](C(=O)[C@@H](C)[C@@H](O)[C@H](C)[C@@H]1O[C@@H]([C@@H](CC)C(=O)O)CC[C@@H]1C)[C@H]1O[C@]2(C=C[C@@H](O)[C@]3(CC[C@@](C)([C@H]4CC[C@](O)(CC)[C@H](C)O4)O3)O2)[C@H](C)C[C@@H]1C`, the inhibition is 2.61% (inactive). Next, `O=C(O)C=CC=Cc1ccccc1`: 8.52% (inactive); `COc1cc(O)c2c(=O)c(-c3ccccc3)coc2c1`: -1.53% (inactive).

Regarding `CC1(C)Oc2ccc3ccc(=O)oc3c2C[C@H]1O`, the inhibition was 1.49% (inactive). With `CC(=O)Oc1ccc2c(c1)CC[C@@H]1[C@@H]2CC[C@]2(C)C(=O)CC[C@@H]12`, the inhibition is -18% (inactive). Next, `O=C(O)C(O)C(O)C(=O)O` (centres undefined): 6.59% (inactive); `CC(=O)Oc1ccc2c(c1)CCC1C2CCC2(C)C(OC(C)=O)CCC12` (centres undefined): 3.64% (inactive). Next, `COc1c(Cl)c(C)c2c(c1Cl)OC(=O)c1c(C)c(Cl)c(OC)c(Cl)c1O2`: -8.06% (inactive); `CC(C)C[C@@H](NC(=O)[C@H](C)NC(=O)CNC(=O)[C@@H](NC=O)C(C)C)C(=O)N[C@@H](C)C(=O)N[C@@H](C(=O)N[C@H](C(=O)N[C@H](C(=O)N[C@@H](Cc1c[nH]c2ccccc12)C(=O)N[C@H](CC(C)C)C(=O)N[C@@H](Cc1c[nH]c2ccccc12)C(=O)N[C@H](CC(C)C)C(=O)N[C@@H](Cc1c[nH]c2ccccc12)C(=O)N[C@H](CC(C)C)C(=O)N[C@@H](Cc1c[nH]c2ccccc12)C(=O)NCCO)C(C)C)C(C)C)C(C)C` (For-VGA[dL]A[dV]VVW[dL]W[dL]W[dL]W-NHCH2CH2OH): 10.9% (inactive); `CC(=O)OCC(=O)[C@@]1(O)CC[C@H]2[C@@H]3CC[C@@H]4C[C@H](O)CC[C@]4(C)[C@H]3C(=O)C[C@@]21C`: -7.21% (inactive). The same measure for `CC(C)c1c(O)ccc2c1CCC1[C@@](C)(C(=O)O)CCC[C@]21C` (some centres undefined): 17.5% (inactive); for `C[C@]12CC[C@@H]3c4ccc(OC(=O)CCC(=O)O)cc4CC[C@H]3[C@@H]1CCC2=O`: 5.64% (inactive). In the case of `CC(=O)O[C@H]1CC2C(C)(C)[C@H](OC(C)=O)C=C[C@@]2(C)C2CC[C@@]3(C)C(=CC(=O)O[C@@H]3c3ccoc3)[C@]21C` (some centres undefined), the inhibition was 0.19% (inactive).

In the case of `CC(=O)O[C@@H]1CC2C(C)(C)C(=O)[C@@H]3O[C@@H]3[C@]2(C)C2CC[C@]3(C)C(=CC(=O)O[C@H]3c3ccoc3)[C@@]21C` (some centres undefined), the inhibition is 0.52% (inactive). Regarding `COC(=O)[C@H](O)[C@H]1C(C)(C)C(=O)[C@@H]2C[C@]3(O)[C@@H]4CC(=O)O[C@@H](c5ccoc5)[C@]4(C)CC[C@@H]3[C@@]1(C)C2=O`, the inhibition was 1.04% (inactive). With `COc1ccc(-c2coc3c(OC)c(OC)cc(OC)c3c2=O)cc1`, the inhibition is 4.09% (inactive).
